# Laboratory results: PubChem BioAssay AID492947 (National Center for Advancing Translational Sciences (NCATS), 2010)
# In all, about 330,000 compounds went through this assay and about 80 (0.02%) were called active. Only a selection was taken, and actives are over-represented in it overall. Unmarked numbers belong to inactive results. Calls follow the shape of the dose curve; as a rule, active = well fitted activation curve with a large enough effect; inconclusive = small, poorly fitted or top-dose-only effect; inactive = flat fitted curve, though single readings scatter.
# Target: Beta-2 adrenergic receptor (Homo sapiens) (UniProt P07550)
# Assay: qHTS assay of beta-arrestin-biased ligands of beta2-adrenergic receptor;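 also: 0% = DMSO controls and full agonism = EC100 isoproterenol or metaproterenol; nearly all actives have a fitted effect of over 65% in size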
# Settings: beta-arrestin recruitment to beta2AR, cell-based reporter; series mostly up to 46.1 µM; activation: at the top concentration
# Description: NIH Molecular Libraries Probe Production Network [MLPCN]
# NIH Chemical Genomics Center [NCGC]
# PI: Bryan Roth and Bob Lefkowitz
# The concept of biased agonism is an emerging concept of molecular pharmacology which proposes that seven transmembrane receptors (7TMRs) or G protein-coupled receptors (GPCRs), exist in multiple signaling conformations and complexes and that ligands (either agonists or antagonists) can induce signaling biased responses for distinct signal transduction cascades.
# Furthermore, accumulating evidence over the last decade has drawn attention to a novel function of beta-arrestins as signal transducers that scaffold various signaling molecules upon activation of 7TMRs. […] This beta-arrestin-biased signaling presumably leads to distinct physiological outcomes from those by G protein activation.
# Additionally, the active receptor conformations which […] on this beta-arrestin signaling are likely different from those activating G protein signaling
# The goal of this screening project will be to discover and optimize novel beta-arrestin-biased ligands for beta2-AR signaling. A luminescent cell-based assay for beta2-AR-mediated agonism, known as the Tango assay, has been validated in which ligand binding of a recombinant beta2-AR and subsequent recruitment of a recombinant beta-arrestin lead to the release of the transcriptional activator tTA, which upregulates transcription of a tTA-responsive luciferase gene. […] Compounds were screened as a concentration-titration series that ranged from 46 microM to 0.6 nM.
# NCGC Assay Protocol Summary:
# Tango cells were dispensed into white, solid, tissue-culture-treated 1536-well plates at 1500 cells/well in DMEM, containing 1% fetal bovine serum (FBS). Then, 23 nL of compounds or DMSO were delivered to each well using a pin tool. Plates were incubated at 37 degrees C, 5% CO2 for 18 hr. Then 2.5 uL luminescent substrate mix (in-house prepared: 150 mM Tris-Cl, pH 7.6, 3 mM MgCl2, 1% Triton X-100, 5 mM DTT, 0.5 mM CoA, 0.15 mM ATP, 0.44 mM D-luciferin, final concentrations) was added to each well. Plates were then incubated for 15 minutes at room temperature, and subsequently measured on a ViewLux plate reader for luminescent signal using a clear filter with a 10 second exposure and 2x binning. The %Activity was determined from the corrected luminescence values.
# Concentration-response curves were fitted to the signals arising from the resulting luminescence. The concentration-effect curves were then classified based on curve quality (r2), response magnitude and degree of measured activity, and compounds were subsequently categorized based on their curve class.
# Keywords: biased agonism, beta2-AR, beta-arrestin, GPCR, 7TMR, Tango, luminescence, MLSMR, MLPCN, NIH Roadmap, qHTS, NCGC
# Chain of Beta-2 adrenergic receptor (Homo sapiens) (P07550 whole entry, looked up): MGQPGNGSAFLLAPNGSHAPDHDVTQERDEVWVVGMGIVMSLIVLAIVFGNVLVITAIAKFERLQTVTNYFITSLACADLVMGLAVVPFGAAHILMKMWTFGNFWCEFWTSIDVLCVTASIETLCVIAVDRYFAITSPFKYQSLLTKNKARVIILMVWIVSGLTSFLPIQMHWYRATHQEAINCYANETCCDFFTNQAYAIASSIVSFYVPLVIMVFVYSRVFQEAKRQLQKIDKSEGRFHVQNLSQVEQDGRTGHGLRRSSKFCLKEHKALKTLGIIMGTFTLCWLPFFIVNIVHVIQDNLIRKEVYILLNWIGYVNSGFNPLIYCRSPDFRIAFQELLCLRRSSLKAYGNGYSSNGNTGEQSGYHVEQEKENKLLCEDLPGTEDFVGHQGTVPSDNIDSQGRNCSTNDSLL
row,Compound,activation [%]
1,c1ccc(-c2cnc(CN3CCN(c4ccccc4)CC3)o2)cc1,-1.12
2,COC(=O)c1ccc(-c2c(-c3ccccc3)ncc3cc(OC)c(OC)cc23)cc1,0.148
3,Cc1ccsc1C(=O)OCC(=O)NCCc1ccccc1,-0.289
4,COc1cc(C)c(C(C)C)cc1S(=O)(=O)n1ccnc1,0.444
5,CC1CC1C(=O)OCC(=O)Nc1cccc(F)c1 (centres undefined),-0.288
6,C[C@H]1COC(=O)[C@H](CC(=O)OC(C)(C)C)C/C=C\C[C@@H](CC(=O)N[C@H](CO)Cc2ccccc2)C(=O)N1,-0.195
7,CC1CCCCC1NC(=O)c1cc(=O)[nH]c2ccccc12 (centres undefined),0.184
8,COC(=O)c1sc(NC(=O)COC(=O)C2CCC2)c(C(=O)OC)c1C,-0.283
9,CSc1nc2nc3c(c(=O)n2[nH]1)CCC3,0.387
10,Cc1ccccc1-n1nc(C)c2c1N=C1C(Cl)=CC(Cl)=CN1C2c1ccc(C(=O)O)cc1 (centres undefined),-0.645
11,CC1(c2ccc(Cl)cc2Cl)NC(=O)N(CC(=O)Nc2cccnc2Cl)C1=O (centres undefined),0.107
12,COc1ccc2c(-c3ccccc3)cc(SCC(=O)N(C)C3CCS(=O)(=O)C3)nc2c1 (centres undefined),-1.89
13,COc1ccccc1OCCn1c(SCC(N)=O)nc2ccccc21,-0.935
14,CC(=O)n1c(C=Nc2ccccc2)c(O)c2ccccc21,0.129
15,COC(=O)c1sc(SC)c(S(=O)(=O)C(C)C)c1N/N=C(\C#N)S(=O)(=O)c1ccccn1,-0.888
16,NC1=NC2(CCCCC2)N(c2ccc(F)cc2F)C(N)=N1,0.0396
17,CC1CCC2(CC1)NC(=O)N(Cc1nnc(-c3cccs3)o1)C2=O (centres undefined),0.245
18,COc1ccc(CS(=O)/C(Cl)=C(/Cl)C(=O)Nc2ccc(OC)nc2)cc1 (centres undefined),-0.108
19,COC(=O)CN1C(=O)C(C)(C)Oc2ccc(C(=O)Nc3cccc(OC)c3)cc21,0.44
20,O=C(COc1ccccc1Cl)Nc1ccc(C(=O)c2ccc(C(=O)O)cc2)cc1,-0.148
21,CCC1SC(CC)C(=O)N(CC(=O)NC2CCCCC2)C1=O (centres undefined),0.0877
22,O=C(COC(=O)Cc1ccc(Br)cc1)Nc1ccc(N2CCOCC2)cc1,0.283
23,Nc1ccc(Nc2cc(O)c3ncccc3c2)cc1,-0.411
24,CCOc1ccc(C(C)=O)cc1COC(=O)c1cnc(Cl)c(Cl)c1,0.0917
25,COc1ccc2c(c1)CCc1cn3ncc(C#N)c3nc1-2,-0.718

row,Compound,activation [%]
1,O=C(CCNC(=O)c1ccccc1Cl)NN=Cc1ccco1,-1.11
2,CCOC(=O)c1c(NC(=O)Cn2nc(C(F)(F)F)cc2C)sc2c1CCC2,-0.382
3,Cc1cc(C)c(C#N)c(SCC(=O)NN2CC(=O)N(c3ccccc3F)CC2=O)n1,-0.808
4,COc1ccccc1N1CC(C(=O)Nc2nnc(SCC(=O)NC(C)C)s2)CC1=O (centres undefined),-0.293
5,Cn1c(SCC(=O)Nc2ccc(Cl)cc2)nc(O)cc1=O,-0.732
6,CCOC(=O)C1=C(c2ccccc2)N=C2SCC(=O)N2C1c1ccc(O)c(OC)c1 (centres undefined),-1.68
7,CCCn1c(C(Cc2ccccc2)NC(=O)COC)nc2ccccc21 (centres undefined),0.278
8,Cc1cc(OCCOc2cccc3cccnc23)c(C)cc1Cl,0.256
9,COc1ccc(CC(=O)NCc2nnc(SCC(=O)Nc3ncc(C)s3)n2C)cc1,-0.188
10,O=S(=O)(Cc1ccccc1)c1nc2ccccc2n1Cc1ccccn1,-0.237
11,CCOc1ccc(N(CC(=O)NCCc2ccc(F)cc2)S(=O)(=O)c2ccccc2)cc1,-0.258
12,Cc1csc2ncc(C(=O)N(Cc3ccccc3)c3ccccn3)c(=O)n12,-0.435
13,CCO[C@H]1OC(C(=O)N2CCCCCCC2)=C[C@@H](c2ccc(C(F)(F)F)cc2)[C@@H]1CCCO,-0.332
14,Cn1cc(CCC(=O)NC2CC2)c2ccccc21,-0.249
15,CC(OC(=O)CNS(=O)(=O)/C=C/c1ccccc1)C(=O)Nc1ccc(S(=O)(=O)N2CCCC2)cc1 (centres undefined),-0.924
16,OC(COCC1COc2ccccc2O1)CN1CCN(c2ccc(F)cc2)CC1 (centres undefined),-0.322
17,CCCOc1ccc(C2=CSC3=NCCN23)cc1Cl,0.319
18,Cc1cccc(N(C(=O)Cn2nnc(-c3ccc(C)o3)n2)C(C(=O)NC2CCCC2)c2ccncc2)c1 (centres undefined),-1.02
19,CC(C(=O)N1CCOCC1)N1c2cccc3cccc(c23)S1(=O)=O (centres undefined),-0.178
20,COc1ccc(-n2nnnc2SCC(=O)NCc2cccs2)cc1,0.169
21,Cc1cc(Cl)ccc1NC(=S)N1CCC(C(N)=O)(N2CCCCC2)CC1,-0.676
22,CC12C(=O)N(c3ccccc3)C(=O)C1C(c1ccccc1)N1CCCN12 (centres undefined),-0.468
23,O=C(O)c1cccnc1Sc1ncnc2sc3c(c12)CCC3,-0.363
24,CCOC(=O)C1CCN(Cc2coc3ccc(Cl)cc3c2=O)CC1,-0.282
